According to PubChem BioAssay AID1159580 (chemical genetic matrix, 2015):
Several values for one entry are separate records, joined by “and”; a condition that tells them apart may be missing. Equal entries are not always repeated. About 2,000 (36%) of roughly 5,500 compounds were called active. Not shown: some 18% with an inconclusive outcome. No stated cut-off is given here; in the data, active means normalized growth mostly below about 0.91 (no sharp cut-off); inconclusive means no clear call, values can overlap the other calls; inactive means mostly above about 0.92. This is one part of the list.

Assay: chemical genetic growth profiling, strain panel (AID 1159580);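 further: tested at 20 µM; growth read once vehicle control cultures reached saturation at 30 °C; 1 = growth at the plate median or of vehicle wells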
Conditions: S. cerevisiae deletion strains, growth OD

Measured: normalized growth

C=C1CC[C@H](O)C/C1=C/C=C1\CCC[C@]2(C)C([C@H](C)/C=C/[C@H](C)C(C)C)CC[C@@H]12 (stereo not given in full)
inactive: locus YAL013W, strain DEP1, stronger effect = lower value 0.977 | locus YAL021C, strain ccr4, stronger effect = lower value 1.05 | locus YAL026C, strain drs2, stronger effect = lower value 1 | locus YAL030W, strain snc1, stronger effect = lower value 1.02 | locus YBL061C, strain skt5, stronger effect = lower value 1.02 | locus YBR009C, strain hhf1, stronger effect = lower value 0.991 | locus YBR021W, strain FUR4, stronger effect = lower value 1.04 | locus YBR023C, strain chs3, stronger effect = lower value 0.998 | locus YBR171W, strain sec66, stronger effect = lower value 1.01 | locus YBR229C, strain ROT2, stronger effect = lower value 0.944 | locus YBR231C, strain swc5, stronger effect = lower value 0.995 | locus YBR279W, strain paf1, stronger effect = lower value 1.01 | locus YCL011C, strain gbp2, stronger effect = lower value 1.02 | locus YCL016C, strain dcc1, stronger effect = lower value 0.995 | locus YCL029C, strain bik1, stronger effect = lower value 0.968 | locus YCL069W, strain vba3, stronger effect = lower value 1.01 | locus YCR088W, strain abp1, stronger effect = lower value 1.03 | locus YDL005C, strain med2, stronger effect = lower value 1 | locus YDL035C, strain GPR1, stronger effect = lower value 0.929 | locus YDL040C, strain nat1, stronger effect = lower value 1.02 | locus YDL074C, strain BRE1, stronger effect = lower value 0.961 | locus YDL101C, strain DUN1, stronger effect = lower value 0.976 | locus YDL185W, strain tfp1, stronger effect = lower value 0.981 | locus YDL192W, strain arf1, stronger effect = lower value 0.976 | locus YDR001C, strain nth1, stronger effect = lower value 1.03 | locus YDR069C, strain doa4, stronger effect = lower value 1.03 | locus YDR101C, strain arx1, stronger effect = lower value 0.948 | locus YDR137W, strain rgp1, stronger effect = lower value 0.939 | locus YDR150W, strain NUM1, stronger effect = lower value 0.977 | locus YDR159W, strain sac3, stronger effect = lower value 1.02 | locus YDR162C, strain NBP2, stronger effect = lower value 0.863 | locus YDR195W, strain ref2 1.03 | locus YDR297W, strain sur2, stronger effect = lower value 1.01 | locus YDR318W, strain mcm21, stronger effect = lower value 0.98 | locus YDR334W, strain swr1, stronger effect = lower value 1.03 | locus YDR335W, strain msn5, stronger effect = lower value 1.03 | locus YDR388W, stronger effect = lower value 0.977 | locus YDR392W, strain spt3, stronger effect = lower value 0.911 | locus YDR502C, strain sam2, stronger effect = lower value 0.998 | locus YEL003W, strain gim4, stronger effect = lower value 1.03 | locus YEL037C, strain rad23, stronger effect = lower value 1.01 | locus YEL061C, strain CIN8 (second series), stronger effect = lower value 1.03 | locus YEL061C, strain CIN8, stronger effect = lower value 0.982 | locus YER015W, strain faa2, stronger effect = lower value 1.01 | locus YER016W, strain bim1, stronger effect = lower value 1.02 | locus YER110C, stronger effect = lower value 0.977 | locus YER111C, strain swi4, stronger effect = lower value 0.996 | locus YER155C, strain BEM2 (second series), stronger effect = lower value 1.06 | locus YER155C, strain BEM2, stronger effect = lower value 0.997 | locus YER167W, strain BCK2, stronger effect = lower value 0.999 | locus YFR010W, strain ubp6, stronger effect = lower value 1.02 | locus YGL078C, strain dbp3, stronger effect = lower value 0.972 | locus YGL086W, strain mad1, stronger effect = lower value 0.958 | locus YGL167C, strain pmr1, stronger effect = lower value 1.03 | locus YGL173C, strain kem1, stronger effect = lower value 1.04 | locus YGL227W, strain vid30, stronger effect = lower value 1.01 | locus YGL240W, strain doc1, stronger effect = lower value 1.03 | locus YGL248W, strain PDE1, stronger effect = lower value 0.978 | locus YGL253W, strain hxk2, stronger effect = lower value 0.989 | locus YGR078C, strain PAC10, stronger effect = lower value 0.974 | locus YGR135W, strain pre9, stronger effect = lower value 1.03 | locus YGR252W, strain gcn5, stronger effect = lower value 1.08 | locus YHR013C, strain ard1, stronger effect = lower value 1.07 | locus YHR027C, strain rpn1, stronger effect = lower value 1.03 | locus YHR030C, strain SLT2, stronger effect = lower value 0.998 and 0.979 | locus YHR079C, strain IRE1 (second series), stronger effect = lower value 0.964 | locus YHR079C, strain IRE1, stronger effect = lower value 0.997 | locus YHR094C, strain hxt1, stronger effect = lower value 0.978 | locus YHR129C, strain ARP1, stronger effect = lower value 0.988 | locus YHR142W, strain chs7, stronger effect = lower value 1 | locus YHR200W, strain rpn10, stronger effect = lower value 0.981 | locus YIL066C, strain RNR3, stronger effect = lower value 0.968 | locus YIL073C, strain SPO22, stronger effect = lower value 0.994 | locus YIL125W, strain kgd1, stronger effect = lower value 0.98 | locus YIR030C, strain dcg1, stronger effect = lower value 0.984 | locus YJL092W, strain hpr5, stronger effect = lower value 1.02 | locus YJL095W, strain BCK1 (second series), stronger effect = lower value 1.02 | locus YJL095W, strain BCK1, stronger effect = lower value 0.959 and 1 | locus YJL115W, strain asf1, stronger effect = lower value 1.02 | locus YJL129C, strain trk1, stronger effect = lower value 1.02 | locus YJL134W, strain LCB3, stronger effect = lower value 0.982 | locus YJL154C, strain vps35, stronger effect = lower value 1.03 | locus YJL164C, strain tpk1, stronger effect = lower value 1.01 | locus YJL166W, strain qcr8, stronger effect = lower value 1 | locus YJL168C, strain set2, stronger effect = lower value 0.991 | locus YJL187C, strain SWE1 (second series), stronger effect = lower value 0.965 | locus YJR043C, strain POL32, stronger effect = lower value 0.956 | locus YJR066W, strain TOR1, stronger effect = lower value 0.891 | locus YJR075W, strain HOC1, stronger effect = lower value 0.979 | locus YKL009W, strain mrt4, stronger effect = lower value 0.935 | locus YKL068W, stronger effect = lower value 0.994 | locus YKL085W, strain MDH1 (second series), stronger effect = lower value 0.993 | locus YKL085W, strain MDH1, stronger effect = lower value 0.993 | locus YKL160W, strain elf1, stronger effect = lower value 1.01 | locus YKR001C, strain vps1, stronger effect = lower value 0.949 | locus YKR026C, strain gcn3, stronger effect = lower value 1.02 | locus YKR091W, strain srl3, stronger effect = lower value 1.01 | locus YLL001W, strain dnm1, stronger effect = lower value 1.02 | locus YLL026W, stronger effect = lower value 1.01 | locus YLL041C, strain sdh2, stronger effect = lower value 1.03 | locus YLR027C, strain aat2, stronger effect = lower value 1.01 | locus YLR039C, strain RIC1, stronger effect = lower value 0.777 | locus YLR058C, strain SHM2, stronger effect = lower value 0.978 | locus YLR102C, strain apc9, stronger effect = lower value 0.991 | locus YLR113W, strain HOG1, stronger effect = lower value 1.02 | locus YLR221C, strain rsa3, stronger effect = lower value 1.02 | locus YLR258W, strain gsy2, stronger effect = lower value 1.01 | locus YLR262C, strain YPT6 (second series), stronger effect = lower value 0.907 | locus YLR262C, strain YPT6, stronger effect = lower value 0.758 | locus YLR268W, strain sec22, stronger effect = lower value 0.937 | locus YLR320W, strain mms22, stronger effect = lower value 0.987 | locus YLR330W, strain CHS5, stronger effect = lower value 0.984 | locus YLR342W, strain FKS1 (second series), stronger effect = lower value 0.991 | locus YLR342W, strain FKS1, stronger effect = lower value 1.01 | locus YLR357W, strain rsc2, stronger effect = lower value 1.05 | locus YLR370C, strain arc18, stronger effect = lower value 1.04 | locus YLR371W, strain rom2, stronger effect = lower value 1.01 | locus YLR384C, strain iki3, stronger effect = lower value 1.02 | locus YLR418C, strain cdc73, stronger effect = lower value 0.985 | locus YML016C, strain PPZ1, stronger effect = lower value 0.984 | locus YML032C, strain rad52, stronger effect = lower value 0.979 | locus YML120C, strain ndi1, stronger effect = lower value 1.03 | locus YML124C, strain tub3, stronger effect = lower value 0.985 | locus YMR058W, strain fet3, stronger effect = lower value 1 | locus YMR078C, strain ctf18, stronger effect = lower value 0.984 | locus YMR125W, strain sto1, stronger effect = lower value 1.02 | locus YMR129W, stronger effect = lower value 1.02 | locus YMR205C, strain PFK2, stronger effect = lower value 1.02 | locus YMR223W, strain ubp8, stronger effect = lower value 1.01 | locus YMR231W, strain pep5, stronger effect = lower value 1 | locus YMR263W, strain SAP30, stronger effect = lower value 0.976 | locus YMR307W, strain GAS1, stronger effect = lower value 0.923 | locus YNL067W, strain RPL9B, stronger effect = lower value 0.982 | locus YNL071W, strain lat1, stronger effect = lower value 0.983 | locus YNL183C, strain NPR1, stronger effect = lower value 0.98 | locus YNL209W, strain ssb2, stronger effect = lower value 1.01 | locus YNL233W, strain BNI4, stronger effect = lower value 0.993 | locus YNL248C, strain rpa49, stronger effect = lower value 1.02 | locus YNL250W, strain rad50, stronger effect = lower value 0.993 | locus YNL271C, strain bni1, stronger effect = lower value 0.967 | locus YNL298W, strain CLA4, stronger effect = lower value 0.969 | locus YNL307C, strain MCK1, stronger effect = lower value 0.989 | locus YNL322C, strain KRE1 (second series), stronger effect = lower value 1.03 | locus YNL322C, strain KRE1, stronger effect = lower value 0.999 | locus YNR049C, strain mso1, stronger effect = lower value 1.02 | locus YNR052C, strain pop2, stronger effect = lower value 0.981 | locus YOL006C, strain TOP1, stronger effect = lower value 0.967 | locus YOL012C, strain htz1 1.45 | locus YOL147C, strain pex11, stronger effect = lower value 0.993 | locus YOR001W, strain rrp6, stronger effect = lower value 1 | locus YOR061W, strain CKA2, stronger effect = lower value 0.953 | locus YOR069W, strain VPS5, stronger effect = lower value 0.98 | locus YOR070C, strain gyp1, stronger effect = lower value 1.01 | locus YOR080W, strain dia2, stronger effect = lower value 1.01 | locus YOR083W, strain WHI5, stronger effect = lower value 0.985 | locus YOR106W, strain vam3, stronger effect = lower value 1.04 | locus YOR136W, strain idh2, stronger effect = lower value 0.981 | locus YOR144C, strain elg1, stronger effect = lower value 0.989 | locus YOR184W, strain ser1, stronger effect = lower value 0.939 | locus YOR231W, strain MKK1, stronger effect = lower value 1.02 | locus YOR265W, strain rbl2, stronger effect = lower value 1.01 | locus YOR270C, strain vph1, stronger effect = lower value 0.873 | locus YOR290C, strain snf2, stronger effect = lower value 1.02 | locus YOR316C, strain cot1, stronger effect = lower value 0.978 | locus YPL051W, strain arl3, stronger effect = lower value 1.01 | locus YPL055C, strain LGE1, stronger effect = lower value 1.01 | locus YPL078C, strain atp4, stronger effect = lower value 1.01 | locus YPL106C, strain sse1, stronger effect = lower value 1.09 | locus YPL240C, strain hsp82, stronger effect = lower value 1.01 | locus YPL256C, strain CLN2, stronger effect = lower value 1.01 | locus YPR119W, strain clb2, stronger effect = lower value 0.982 | locus YPR141C, strain kar3, stronger effect = lower value 0.981 | locus YPR163C, strain tif3, stronger effect = lower value 0.992 | locus YPR167C, strain met16, stronger effect = lower value 0.985 | strain wtn01, stronger effect = lower value 0.981
